Drawing on PubChem BioAssay AID628 (Vanderbilt High Throughput Screening Facility, 2007), this text covers B-score for 98 compounds.

Among all 64,000 compounds or so, about 2,200 (3.4%) were called active. The sample holds actives, similar compounds and a random draw of the others, so the mix is not that of the screen. Unmarked numbers belong to inactive results.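 The calls were made as follows: active = calcium fluorescence response, raw or row-and-column corrected B-score, differing from the plate sample mean either way at a set confidence level, mostly lower; inactive = the rest.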

Sequence of Muscarinic acetylcholine receptor M1 (Rattus norvegicus) (P08482 whole entry, looked up): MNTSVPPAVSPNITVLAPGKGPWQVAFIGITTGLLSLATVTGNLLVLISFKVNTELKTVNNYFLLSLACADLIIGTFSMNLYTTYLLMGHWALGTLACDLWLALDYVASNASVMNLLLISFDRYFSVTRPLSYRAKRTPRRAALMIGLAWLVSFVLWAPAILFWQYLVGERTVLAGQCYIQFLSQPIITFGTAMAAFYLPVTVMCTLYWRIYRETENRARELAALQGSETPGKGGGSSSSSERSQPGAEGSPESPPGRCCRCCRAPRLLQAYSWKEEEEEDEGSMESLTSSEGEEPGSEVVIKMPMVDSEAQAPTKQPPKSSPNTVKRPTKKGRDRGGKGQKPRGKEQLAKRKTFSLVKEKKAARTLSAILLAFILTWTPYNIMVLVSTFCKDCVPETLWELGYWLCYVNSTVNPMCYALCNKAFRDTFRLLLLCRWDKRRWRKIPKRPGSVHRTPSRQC

This experiment addresses Muscarinic acetylcholine receptor M1 (Rattus norvegicus) (UniProt P08482). Kind of experiment: blocks the rat M1 muscarinic receptor response to acetylcholine (AID 628). The settings on record: CHO-M1 cells, Fluo-4 calcium, ACh EC80 antagonist mode; at 10 µM; active compounds read low.
For the compound `Cc1ccnc(SCCn2c(N(C)Cc3ccccc3)nc3c2c(=O)n(C)c(=O)n3C)n1`, the B-score was 0.589. Then `O=C(O)[C@@H]1CCCN1c1ncnc2sc3c(c12)CCC3`, with 0.0259; and `COc1ccccc1N1CCN(Cc2ccc(OC)c3ccccc23)CC1`, with 0.229. Then `CCOC(=O)N1CCN(CC(=O)Nc2cc(C)nn2-c2nc3ccccc3s2)CC1`, with -2.41 (active).

As to `O=C(Oc1cccnc1)c1cc2ccccc2oc1=O`, the B-score is -1.49.

Turning to `Cc1ccccc1C(OCC(O)CN1CCCCC1CCO)c1ccccc1` (stereo not drawn), the B-score was -3.65 (active). Consider `COc1cccc(-n2cc(C(=O)O)c3ccccc3c2=O)c1`, for which the B-score is 1.31.

As for `COc1cccc(OCC(O)CN2CCN(CCO)CC2)c1` (stereo not drawn), the B-score is -0.234. In the case of `O=c1c(-c2ccccc2)coc2c(CN3CCOCC3)c(O)ccc12`, the B-score is -0.686.

Turning to `COC(=O)c1ccc(NC(=O)CN(c2ccc(C)cc2)S(=O)(=O)c2c(C)n[nH]c2C)cc1`, the B-score is -1.39 (active). Consider `COc1ccc(S(=O)(=O)Nc2ccc3c(c2)OCO3)cc1Cl`, for which the B-score is -4.67 (active). For the compound `COc1cccc(-c2nnc(N(C)C(=O)c3ccno3)s2)c1`, the B-score is 0.344. Then `CCn1c(Cc2ccccc2)nnc1SCC(=O)Nc1ccccc1`, with -0.642; and `O=C(COc1ccc(Cl)cc1)Nc1ccccc1CO`, with 0.609.

In the case of `COc1ncnc2c1N=C1CC(C)(C)CC(N)=C1S2`, the B-score was -3.02 (active). Then `O=C(CN1C(=O)CSc2ncccc21)N1CCOCC1`, with -0.0388; and `COc1ccccc1CNC(=O)C1CCN(S(C)(=O)=O)CC1`, with 0.445. With `O=C(Nc1cccc(C(=O)N2CCCC2)c1)c1ccccc1`, the B-score is 0.0406. Then `O=C(CSc1nc2ccccc2[nH]1)c1cccs1`, with 0.722; and `CCOC(=O)c1[nH]c2ccc(OC)cc2c1NC(=O)CCN1CCN(Cc2ccccc2)CC1`, with -4.59 (active). With `COC(=O)C(NC(C)=O)(Nc1nc2c(s1)CCCC2)C(F)(F)F` (stereo not drawn), the B-score was 0.181. Turning to `CC(=O)c1c(N)n(C)c(=O)n(C)c1=O`, the B-score is 0.343.

As for `Cc1cccc(C)c1NC(=O)N1CC=C(n2c(=O)[nH]c3ccccc32)CC1`, the B-score is 0.257.

In the case of `CN(C)CCCn1c(N)c(C#N)c2nc(C#N)c(C#N)nc21`, the B-score was -0.181. For `Cc1noc(C)c1CSc1nnc2ccc3ccccc3n12` the value was 0.103; for `CC(=O)N1CCN(C(=O)Nc2cccc(C(F)(F)F)c2)CC1`, -0.154. Then `N#Cc1c2c(c(-c3ccccc3)[nH]c1=O)CCCC2`, with -0.0345. Then `COCCN(C(=O)CCC(=O)Nc1ccccn1)C(C(=O)NCCC(C)C)c1ccc(OC)cc1` (stereo not drawn), with -2.46 (active); and `COc1cc(-n2c(C)nc3cc(C(=O)NCc4ccco4)ccc32)cc(OC)c1OC`, with -0.0298. As to `CCCCCCOC(=O)NCC(O)c1ccccc1` (stereo not drawn), the B-score was 0.126. For `O=C(CCCN1C(=O)C2C3C=CC(C3)C2C1=O)N1CCN(c2ccccc2)CC1` (stereo not drawn) the value was -0.518; for `CCOc1ccccc1NC(=O)CCc1ccc(C)o1`, 0.759.

In the case of `COC(=O)COc1ccc2oc(=O)cc(C)c2c1`, the B-score was 0.286.

On to `COc1cc(Cl)c(C)cc1NC(=O)CSc1nnc(-c2ccco2)n1CC(C)C`, for which the B-score is -3.28 (active). In the case of `COc1cc(-c2nn3c(-c4cccc(C)c4)nnc3s2)cc(OC)c1OC`, the B-score is 0.799.

On to `CC(=O)OC(C)C[N+](C)(C)C` (stereo not drawn), for which the B-score is -11.2 (active).

On to `Cc1cc(Cl)c(S(=O)(=O)NCc2cccnc2)cc1OCC(N)=O`, for which the B-score was 0.63. Then `CCC1(C)Cc2c(sc3nc4n(c(=O)c23)CCCS4)CO1` (stereo not drawn), with -1.1 (active); and `C=CCNC(=O)c1cc(-c2ccccc2O)on1`, with -0.349.

Consider `CC(C)(C)OC(=O)c1c(N)n(CCCN2CCCC2=O)c2nc3ccccc3nc12`, for which the B-score is -1.12.

Regarding `COCc1[nH]nc2c1C(C1C=CCCC1)C(C#N)=C(N)O2` (stereo not drawn), the B-score is 0.327.

As to `CCOc1ccc(C2C(C(=O)NC)=C(C)Nc3nc4ccccc4n32)cc1OC` (stereo not drawn), the B-score was -3.24 (active). For `CCOC(=O)N1CCN(C(=O)C2CCN(S(C)(=O)=O)CC2)CC1` the value was -0.427. With `O=C(CSc1nnc2scc(-c3ccc(F)cc3)n12)NCc1ccco1`, the B-score is -0.509.

`CCN1C(=O)/C(=C\N2CCN(c3cccc(Cl)c3)CC2)SC1=S`: the B-score was 0.609. As to `CCn1c(SCC(=O)Nc2ccccc2F)nc2c(c1=O)SC(C)C2` (stereo not drawn), the B-score was -0.377. For `Cn1cccc1C(=O)NC(=O)COC(=O)Cc1coc2ccc3ccccc3c12` the value was -0.0274; for `CN(CC(=O)NC1CCCCC1)S(=O)(=O)c1ccc(Br)s1`, -1.64. For `Cc1nn(CC(=O)Nc2ccc3c(c2)nc(CN2CCCCC2)n3C)c(=O)c2ccccc12` the value was -0.553; for `CSc1nnc2c(n1)OC(c1ccsc1)N(C(C)=O)c1ccccc1-2` (stereo not drawn), -8.49 (active).

Take `CN(CCCC(=O)Nc1nccs1)S(=O)(=O)c1ccc(Cl)cc1`: the B-score is 0.248. For the compound `Cc1nc2ccccc2c2oc(C(=O)NCC3CCCO3)cc12` (stereo not drawn), the B-score is 0.0181. As to `CCOc1ccccc1C(=O)NCCCn1ccnc1`, the B-score was -0.947 (active).

Regarding `Cn1c(=O)[nH]c(=O)c2c1nc(N1CCCCCC1)n2CC(=O)c1ccccc1`, the B-score was 0.41.

Take `Cc1cccn2c(=O)c3cc(C(=O)N4COCC4(C)C)n(C)c3nc12`: the B-score was -0.585. Take `Oc1ccc(Cl)cc1/C=N/c1nc2ccccc2[nH]1`: the B-score is 0.265. Then `O=C(NCC(F)(F)F)Nc1nnc(C(F)(F)F)s1`, with -1.96 (active); and `CCOC(=O)Cn1c(SC)nc2sc3c(c2c1=O)CC(C)(C)OC3`, with -0.00652. For `COc1ccc(-c2nn3c(-c4ccccc4)nnc3s2)cc1OC` the value was -1.59. Then `Cc1ccc(S(=O)(=O)N2CCC(N3CCCCCC3)CC2)cc1`, with -0.781. On to `CC(NC(=O)COc1ccccc1)C(=O)NC1=NCCS1` (stereo not drawn), for which the B-score is -0.755. Then `COc1ccc(N2C(=O)c3cccc4cccc(c34)C2=O)nn1`, with 0.203. For `CC(=O)Oc1cc2c(C(=O)NCCN3CCOCC3)c(C)oc2c2ccccc12` the value was -0.671. For `COc1ccc(-n2ncc3c(N4CCCc5ccccc54)ncnc32)cc1` the value was 0.508. With `COc1ccccc1N1CCN(C(=O)c2ccc(S(=O)(=O)N3CCCCC3)cc2)CC1`, the B-score is -1.54. For `Cc1c(C(=O)OCC(=O)N(CCC#N)c2ccccc2)oc2c1ccc1ccccc12` the value was 0.252; for `Cc1ccc(-c2ccc(=O)n(CC(=O)NCCCN3CCCCC3)n2)cc1`, -0.074. `CCOC(=O)N1CCN(C(=O)C2CC(c3ccc(F)cc3)=NO2)CC1` (stereo not drawn): the B-score was 1.56. For `COc1ccc(N2C(=O)CC(N3CCC(C(N)=O)CC3)C2=O)cc1` (stereo not drawn) the value was -0.21; for `Fc1ccc2[nH]c3c(N4CCN(Cc5ccc6c(c5)OCO6)CC4)ncnc3c2c1`, -0.265. Then `Cc1ccc(C(=O)NC2CCN(C(=O)N3CCOCC3)CC2)cc1`, with -0.472. For `COc1ccc(-c2nc3n(c2Br)CCC3)cc1`, the B-score was 0.807. On to `O=C1CC(Cc2ccccc2)C(=O)N1c1ccc(Cl)cn1` (stereo not drawn), for which the B-score is -0.406. Turning to `COc1ccc(C(CC(=O)O)NC(=O)Cc2ccccc2)cc1` (stereo not drawn), the B-score was -0.777.

As for `CCOc1ccccc1C1CC(c2ccccc2)Nc2nc(N)nn21` (stereo not drawn), the B-score was 0.59. Consider `CCOc1ccc(C(=O)Nc2ccncc2)cc1`, for which the B-score was 0.109. For `Cc1nc(NCCN)c(C#N)c2c1COC(C)(C)C2` the value was 0.614; for `COc1ccc(N2CCN(CCNC(=O)CCN3C(=O)COc4ccccc43)CC2)cc1`, 1.04; for `CCC(=O)Nc1sc(C(=O)N2CCCCC2)c(C)c1C#N`, -0.552.

For the compound `Cc1cc(=O)n2nc(N3CCCC(C(=O)N4CCN(C)CC4)C3)sc2n1` (stereo not drawn), the B-score is -0.192. With `CCOc1ccccc1C1C(C(=O)OC)=CN(C)C=C1C(=O)OC`, the B-score is 0.428.

For `CCCN1C2=C(C(=O)CCC2)C(c2ccc(O)c(Br)c2)C2=C1CCCC2=O`, the B-score is 0.273. As for `O=S(=O)(CCc1nc2ccccc2o1)c1ccc(Cl)cc1`, the B-score was -2.24 (active). Turning to `COc1ccc(C(=O)N(CCN2CCOCC2)CC(=O)NC2CCCC2)cc1OC`, the B-score is -1.81. Then `CCCCC(CCC(=O)Nc1ccc(C(=O)OCC)cc1)C(=O)O` (stereo not drawn), with 0.867; and `COc1cc(OC)c(NC(=O)c2ccc(Br)o2)cc1Cl`, with 0.263; and `COCCn1c(SCC(=O)Nc2cc(Cl)ccc2OC)nc2c(c1=O)SC(C)C2` (stereo not drawn), with -2.72 (active).

Turning to `Cc1ccc(C)c2[nH]c(=O)c(CCNC(=O)CC(C)C)cc12`, the B-score was 0.426.

With `Cc1cc(=O)oc(C)c1C(=O)NCc1ccc(F)cc1`, the B-score is -0.775. As to `N#CC1=C(N)Oc2n[nH]c(CSc3ccccc3)c2C12C(=O)Nc1ccccc12` (stereo not drawn), the B-score is 2.72 (active). With `COC(CCN(C)C)(c1ccccc1)c1ccccc1`, the B-score was -11.2 (active). For `CCOC(=O)c1cccc(NC(=O)CN(c2ccc(C)cc2)S(=O)(=O)c2c(C)noc2C)c1` the value was -0.345; for `CCn1c(=N)c(C(=O)NCCCOC)cc2c(=O)n3cccc(C)c3nc21`, -0.808. For `Cn1c(=O)cc(OCCCC(=O)N2CCN(c3ccccn3)CC2)c2ccccc21`, the B-score is -0.727. Take `O=C(c1cccs1)N1CCCC(c2nc(-c3ccc(F)cc3)no2)C1` (stereo not drawn): the B-score was -1.27. Then `Cn1c(=NC(=O)CSCC(=O)N2CCOCC2)sc2ccccc21`, with 0.949; and `CC12CN(Cc3ccccc3)CC(C)(CN(Cc3ccccc3)C1)C2=NO`, with -8.41 (active). Then `Cc1ccc2cc3cc(C(=O)N4CCCCCC4)oc3nc2c1`, with -0.434.
